Data from PubChem BioAssay AID1159580 (chemical genetic matrix, 2015).
Values joined by “and” are separate entries in the source; they are usually repeats but may differ in a detail not shown here. Equal values may be shown once. Among all 5,500 compounds or so, about 2,000 (36%) were called active. Inconclusive results (about 18%) are left out. Cut-off read from the data, not from the text of the source: active = normalized growth mostly below about 0.91 (no sharp cut-off); inconclusive = no clear call, values can overlap the other calls; inactive = mostly above about 0.92. Some of the results follow.

Test: chemical genetic growth profiling, strain panel (AID 1159580);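 note: tested at 20 µM; growth read once vehicle control cultures reached saturation at 30 °C; 1 = growth at the plate median or of vehicle wells; lower values mean less growth of the strain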
Conditions: growth OD

Measured: normalized growth

COc1cccc(OC)c1OCCNCC1COc2ccccc2O1 (centres undefined)
inactive: S. cerevisiae deletion strains, locus YAL013W, strain DEP1, hits give low values 1.02 | S. cerevisiae deletion strains, locus YAL040C, strain CLN3, hits give low values 0.995 | S. cerevisiae deletion strains, locus YBR021W, strain FUR4, hits give low values 0.991 | S. cerevisiae deletion strains, locus YBR229C, strain ROT2, hits give low values 1.01 | S. cerevisiae deletion strains, locus YCL029C, strain bik1, hits give low values 0.982 | S. cerevisiae deletion strains, locus YCL061C, strain MRC1 (second series), hits give low values 0.999 | S. cerevisiae deletion strains, locus YDL035C, strain GPR1, hits give low values 1.01 | S. cerevisiae deletion strains, locus YDL074C, strain BRE1, hits give low values 1.04 | S. cerevisiae deletion strains, locus YDL101C, strain DUN1, hits give low values 1.03 | S. cerevisiae deletion strains, locus YDL134C, strain PPH21, hits give low values 1.01 | S. cerevisiae deletion strains, locus YDL185W, strain tfp1, hits give low values 0.991 | S. cerevisiae deletion strains, locus YDL192W, strain arf1, hits give low values 0.99 | S. cerevisiae deletion strains, locus YDR101C, strain arx1, hits give low values 0.965 | S. cerevisiae deletion strains, locus YDR150W, strain NUM1, hits give low values 1.02 | S. cerevisiae deletion strains, locus YDR162C, strain NBP2, hits give low values 1.04 | S. cerevisiae deletion strains, locus YDR318W, strain mcm21, hits give low values 0.966 | S. cerevisiae deletion strains, locus YDR363W, strain ESC2, hits give low values 0.955 | S. cerevisiae deletion strains, locus YDR388W, hits give low values 0.983 | S. cerevisiae deletion strains, locus YDR502C, strain sam2, hits give low values 0.995 | S. cerevisiae deletion strains, locus YEL061C, strain CIN8, hits give low values 1.01 | S. cerevisiae deletion strains, locus YER002W, strain NOP16, hits give low values 1 | S. cerevisiae deletion strains, locus YER110C, hits give low values 0.978 | S. cerevisiae deletion strains, locus YER155C, strain BEM2, hits give low values 1.01 | S. cerevisiae deletion strains, locus YER167W, strain BCK2, hits give low values 1 | S. cerevisiae deletion strains, locus YGL078C, strain dbp3, hits give low values 0.991 | S. cerevisiae deletion strains, locus YGL086W, strain mad1, hits give low values 0.974 | S. cerevisiae deletion strains, locus YGL248W, strain PDE1, hits give low values 1.02 | S. cerevisiae deletion strains, locus YGR078C, strain PAC10, hits give low values 1.03 | S. cerevisiae deletion strains, locus YGR135W, strain pre9, hits give low values 0.975 | S. cerevisiae deletion strains, locus YGR229C, strain SMI1, hits give low values 1.01 and 0.909 | S. cerevisiae deletion strains, locus YGR252W, strain gcn5, hits give low values 0.907 | S. cerevisiae deletion strains, locus YHR030C, strain SLT2, hits give low values 1.01 | S. cerevisiae deletion strains, locus YHR079C, strain IRE1 (second series), hits give low values 0.978 | S. cerevisiae deletion strains, locus YHR094C, strain hxt1, hits give low values 0.992 | S. cerevisiae deletion strains, locus YHR129C, strain ARP1, hits give low values 1.01 | S. cerevisiae deletion strains, locus YHR200W, strain rpn10, hits give low values 0.977 | S. cerevisiae deletion strains, locus YIL066C, strain RNR3, hits give low values 1.01 | S. cerevisiae deletion strains, locus YIL073C, strain SPO22, hits give low values 0.999 | S. cerevisiae deletion strains, locus YIL125W, strain kgd1, hits give low values 0.97 | S. cerevisiae deletion strains, locus YIR030C, strain dcg1, hits give low values 0.986 | S. cerevisiae deletion strains, locus YJL095W, strain BCK1, hits give low values 0.992 | S. cerevisiae deletion strains, locus YJL134W, strain LCB3, hits give low values 1.01 | S. cerevisiae deletion strains, locus YJL168C, strain set2, hits give low values 0.98 | S. cerevisiae deletion strains, locus YJL187C, strain SWE1 (second series), hits give low values 1.02 | S. cerevisiae deletion strains, locus YJR043C, strain POL32, hits give low values 1.01 | S. cerevisiae deletion strains, locus YJR075W, strain HOC1, hits give low values 1.01 and 0.99 | S. cerevisiae deletion strains, locus YKL009W, strain mrt4, hits give low values 1 | S. cerevisiae deletion strains, locus YKL068W, hits give low values 0.995 | S. cerevisiae deletion strains, locus YKL085W, strain MDH1 (second series), hits give low values 1.03 | S. cerevisiae deletion strains, locus YKL085W, strain MDH1, hits give low values 1.03 | S. cerevisiae deletion strains, locus YKL190W, strain CNB1, hits give low values 1.01 | S. cerevisiae deletion strains, locus YKR001C, strain vps1, hits give low values 0.999 | S. cerevisiae deletion strains, locus YLR039C, strain RIC1, hits give low values 1.11 | S. cerevisiae deletion strains, locus YLR058C, strain SHM2, hits give low values 1.02 | S. cerevisiae deletion strains, locus YLR102C, strain apc9, hits give low values 0.983 | S. cerevisiae deletion strains, locus YLR262C, strain YPT6, hits give low values 1.16 | S. cerevisiae deletion strains, locus YLR268W, strain sec22, hits give low values 0.98 | S. cerevisiae deletion strains, locus YLR330W, strain CHS5, hits give low values 1.01 | S. cerevisiae deletion strains, locus YLR342W, strain FKS1 (second series), hits give low values 0.965 | S. cerevisiae deletion strains, locus YLR371W, strain rom2, hits give low values 0.982 | S. cerevisiae deletion strains, locus YLR418C, strain cdc73, hits give low values 0.983 | S. cerevisiae deletion strains, locus YML016C, strain PPZ1, hits give low values 1.01 | S. cerevisiae deletion strains, locus YML032C, strain rad52, hits give low values 0.96 | S. cerevisiae deletion strains, locus YML124C, strain tub3, hits give low values 0.989 | S. cerevisiae deletion strains, locus YMR078C, strain ctf18, hits give low values 0.985 | S. cerevisiae deletion strains, locus YMR223W, strain ubp8, hits give low values 0.963 | S. cerevisiae deletion strains, locus YMR263W, strain SAP30, hits give low values 1.02 and 0.998 | S. cerevisiae deletion strains, locus YMR307W, strain GAS1, hits give low values 1.08 and 0.993 | S. cerevisiae deletion strains, locus YNL067W, strain RPL9B, hits give low values 1.02 | S. cerevisiae deletion strains, locus YNL128W, strain TEP1, hits give low values 1.02 and 1.01 | S. cerevisiae deletion strains, locus YNL153C, strain GIM3, hits give low values 1.03 | S. cerevisiae deletion strains, locus YNL175C, strain NOP13, hits give low values 1.02 | S. cerevisiae deletion strains, locus YNL197C, strain WHI3, hits give low values 1.04 | S. cerevisiae deletion strains, locus YNL224C, strain SQS1, hits give low values 0.999 | S. cerevisiae deletion strains, locus YNL233W, strain BNI4, hits give low values 1.02 | S. cerevisiae deletion strains, locus YNL250W, strain rad50, hits give low values 1.01 | S. cerevisiae deletion strains, locus YNL271C, strain bni1, hits give low values 0.983 | S. cerevisiae deletion strains, locus YNL298W, strain CLA4, hits give low values 0.977 | S. cerevisiae deletion strains, locus YNL307C, strain MCK1, hits give low values 0.975 | S. cerevisiae deletion strains, locus YNL322C, strain KRE1, hits give low values 1.02 and 0.982 | S. cerevisiae deletion strains, locus YNR052C, strain pop2, hits give low values 0.966 | S. cerevisiae deletion strains, locus YOL006C, strain TOP1, hits give low values 1.03 | S. cerevisiae deletion strains, locus YOL012C, strain htz1 1.66 | S. cerevisiae deletion strains, locus YOL147C, strain pex11, hits give low values 0.991 | S. cerevisiae deletion strains, locus YOR061W, strain CKA2, hits give low values 1.02 | S. cerevisiae deletion strains, locus YOR069W, strain VPS5, hits give low values 1.01 | S. cerevisiae deletion strains, locus YOR083W, strain WHI5 (second series), hits give low values 1.02 | S. cerevisiae deletion strains, locus YOR136W, strain idh2, hits give low values 0.992 | S. cerevisiae deletion strains, locus YOR144C, strain elg1, hits give low values 0.994 | S. cerevisiae deletion strains, locus YOR184W, strain ser1, hits give low values 0.954 | S. cerevisiae deletion strains, locus YOR316C, strain cot1, hits give low values 0.988 | S. cerevisiae deletion strains, locus YPL055C, strain LGE1, hits give low values 1.07 and 0.961 | S. cerevisiae deletion strains, locus YPL241C, strain CIN2, hits give low values 1.01 | S. cerevisiae deletion strains, locus YPR119W, strain clb2, hits give low values 0.983 | S. cerevisiae deletion strains, locus YPR141C, strain kar3, hits give low values 0.987 | S. cerevisiae deletion strains, locus YPR163C, strain tif3, hits give low values 0.985 | S. cerevisiae deletion strains, locus YPR167C, strain met16, hits give low values 0.986 | S. cerevisiae deletion strains, strain wtn01, hits give low values 0.988 | S. cerevisiae strains, strain wild type, hits give low values 1.01
